# The full data set covers some 7,900 targets. This sample favours those with a hit. About 0.6% of all pairs of compound and target were hits. Values without a mark were called inactive.
# Experiments:
# Experiment in all cases: log2 fold change, soluble protein after heating vs DMSO (PISA); higher = thermal stabilisation; K562 cells, 10 uM, 30 min; active = over 0.2 and 3.5 SD of the protein, either way, in both replicates (recomputed)
# IRAK-1-4 Inhibitor I = compound: C1COCCN1CCN2C3=CC=CC=C3N=C2NC(=O)C4=CC(=CC=C4)[N+](=O)[O-] [IRAK-1-4 Inhibitor I]
# Procedure, shortened: (§1)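 Soluble protein was quantified by TMTpro 16plex LC-MS/MS after channel sums were equalised. It was obtained as the supernatant after 21,000xg for 90 min from pooled aliquots of K562 cells (2×10^6 cells/mL, 10 μM compound, 30 min) heated for 3 min across 48°C-58°C and extracted in PBS with 0.5% NP-40 at 4°C. Thermal stability values are relative to control samples and come from duplicates. They are given as log2 fold changes.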
# ibrutinib = compound: C=CC(=O)N1CCC[C@@H](n2nc(-c3ccc(Oc4ccccc4)cc3)c3c(N)ncnc32)C1 [ibrutinib]
# Procedure, shortened: as §1
# [1] = compound: CC(=O)c1cnc2ccc(-c3cc(Cl)c(O)c(Cl)c3)nc2c1N[C@H]1CC[C@H](CN(C)C)CC1
# Procedure, shortened: as §1
# ralimetinib = compound: CC(C)(C)Cn1c(N)nc2ccc(-c3[nH]c(C(C)(C)C)nc3-c3ccc(F)cc3)nc21 [ralimetinib]
# Procedure, shortened: as §1
# [2] = compound: CC(C)(O)CC(=O)NCCn1ccc2ncnc(Nc3ccc(Oc4cccc(C(F)(F)F)c4)c(Cl)c3)c21
# Procedure, shortened: as §1
# [3] = compound: CC(C)C1=C2N=C(C=C(N2N=C1)NCC3=CC=CC=C3)NCCCCCCN
# Procedure, shortened: as §1
# [4] = compound: CC(C)C[C@@H](C=O)NC(=O)[C@H](CC(C)C)NC(=O)[C@H](CC(C)C)NC(=O)OCc1ccccc1
# Procedure, shortened: as §1
# pinometostat = compound: CC(C)N(C[C@H]1O[C@@H](n2cnc3c(N)ncnc32)[C@H](O)[C@@H]1O)[C@H]1C[C@@H](CCc2nc3cc(C(C)(C)C)ccc3[nH]2)C1 [pinometostat]
# Procedure, shortened: as §1
# [5] = compound: CC1=C(C(CC(=O)N1)C2=CC=C(C=C2)C(F)(F)F)C(=O)NC3=C(C=C4C(=C3)C=NN4)F
# Procedure, shortened: as §1
# [6] = compound: CC1=C(C2=C(C=C1)C(=O)C3=CC=CC=C3N2CCCN)C
# Procedure, shortened: as §1
# [7] = compound: CC1=C(C=C(C=C1)NC(=O)C2=CC(=CC=C2)C(C)(C)C#N)NC3=CC4=C(C=C3)N=CN(C4=O)C
# Procedure, shortened: as §1
# [8] = compound: CC1=C(C=C(C=C1)NC(=O)C2=CC(=CC=C2)N(C)C)NC(=O)C3=CC=C(C=C3)O
# Procedure, shortened: as §1
# [9] = compound: CC1=CC=C(C=C1)SC2=C3C=C(SC3=CN=C2)C(=O)N
# Procedure, shortened: as §1
# [10] = compound: CC1=NC(=CC=C1)C2=C(N=C(N2)C(C)(C)C)C3=CC4=NC=CN=C4C=C3
# Procedure, shortened: as §1
# Nexturastat A = compound: CCCCN(Cc1ccc(C(=O)NO)cc1)C(=O)Nc1ccccc1 [Nexturastat A]
# Procedure, shortened: as §1
# vemurafenib = compound: CCCS(=O)(=O)Nc1ccc(F)c(C(=O)c2c[nH]c3ncc(-c4ccc(Cl)cc4)cc23)c1F [vemurafenib]
# Procedure, shortened: as §1
# [11] = compound: CCCS(=O)(=O)Nc1ccc(F)c(C(=O)c2c[nH]c3ncc(Cl)cc23)c1F
# Procedure, shortened: as §1
# [12] = compound: CCCc1cc(C)[nH]c(=O)c1CNC(=O)c1cc(-c2ccnc(N3CCN(C)CC3)c2)cc2c1cnn2C(C)C
# Procedure, shortened: as §1
# givinostat = compound: CCN(CC)Cc1ccc2cc(COC(=O)Nc3ccc(C(=O)NO)cc3)ccc2c1 [givinostat]
# Procedure, shortened: as §1
# barasertib = compound: CCN(CCCOc1ccc2c(Nc3cc(CC(=O)Nc4cccc(F)c4)[nH]n3)ncnc2c1)CCOP(=O)(O)O [barasertib]
# Procedure, shortened: as §1
# Sequence of UniProt P31323 (P31323 whole entry, looked up): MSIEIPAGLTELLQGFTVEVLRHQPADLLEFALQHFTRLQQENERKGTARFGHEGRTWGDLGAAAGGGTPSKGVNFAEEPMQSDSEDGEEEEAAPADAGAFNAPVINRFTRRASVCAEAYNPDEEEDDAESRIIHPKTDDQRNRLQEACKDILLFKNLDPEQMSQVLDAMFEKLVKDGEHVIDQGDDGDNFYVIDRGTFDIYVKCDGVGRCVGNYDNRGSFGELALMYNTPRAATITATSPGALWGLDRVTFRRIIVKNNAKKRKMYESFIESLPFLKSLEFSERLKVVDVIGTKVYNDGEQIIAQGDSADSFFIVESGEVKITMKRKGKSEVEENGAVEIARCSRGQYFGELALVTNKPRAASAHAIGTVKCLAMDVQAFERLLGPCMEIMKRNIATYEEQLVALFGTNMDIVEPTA
# Sequence of UniProt P11498 (P11498 whole entry, looked up): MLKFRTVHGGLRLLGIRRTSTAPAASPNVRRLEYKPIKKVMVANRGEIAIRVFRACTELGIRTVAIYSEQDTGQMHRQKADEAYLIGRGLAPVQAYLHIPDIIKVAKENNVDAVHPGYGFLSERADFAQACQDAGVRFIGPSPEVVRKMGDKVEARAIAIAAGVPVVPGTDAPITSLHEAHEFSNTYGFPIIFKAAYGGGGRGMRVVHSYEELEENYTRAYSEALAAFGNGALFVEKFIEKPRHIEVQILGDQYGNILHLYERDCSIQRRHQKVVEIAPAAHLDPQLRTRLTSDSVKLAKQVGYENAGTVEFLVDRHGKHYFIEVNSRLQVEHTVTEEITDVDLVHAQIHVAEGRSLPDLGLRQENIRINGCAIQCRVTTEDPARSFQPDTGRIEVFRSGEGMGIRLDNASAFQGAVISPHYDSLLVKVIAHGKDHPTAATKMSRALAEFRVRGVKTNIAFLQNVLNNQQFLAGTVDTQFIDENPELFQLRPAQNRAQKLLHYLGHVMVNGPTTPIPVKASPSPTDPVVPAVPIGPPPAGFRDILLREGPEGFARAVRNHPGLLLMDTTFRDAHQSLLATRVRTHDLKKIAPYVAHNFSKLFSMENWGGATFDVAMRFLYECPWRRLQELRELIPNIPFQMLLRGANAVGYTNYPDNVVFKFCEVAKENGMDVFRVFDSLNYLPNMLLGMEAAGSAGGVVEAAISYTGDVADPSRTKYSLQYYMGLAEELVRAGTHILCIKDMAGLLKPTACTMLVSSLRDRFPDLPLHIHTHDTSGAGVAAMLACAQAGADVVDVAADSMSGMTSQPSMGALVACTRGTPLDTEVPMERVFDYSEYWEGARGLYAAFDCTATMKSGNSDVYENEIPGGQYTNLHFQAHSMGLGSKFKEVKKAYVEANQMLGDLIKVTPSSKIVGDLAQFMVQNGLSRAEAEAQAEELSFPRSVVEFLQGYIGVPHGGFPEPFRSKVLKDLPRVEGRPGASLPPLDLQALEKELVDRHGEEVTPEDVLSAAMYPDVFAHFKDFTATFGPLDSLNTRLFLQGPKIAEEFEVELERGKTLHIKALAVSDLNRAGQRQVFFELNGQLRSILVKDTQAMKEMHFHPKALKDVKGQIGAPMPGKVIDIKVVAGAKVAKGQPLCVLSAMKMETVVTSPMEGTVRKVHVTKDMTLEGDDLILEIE
# Sequence of UniProt Q8WUM4 (Q8WUM4 whole entry, looked up): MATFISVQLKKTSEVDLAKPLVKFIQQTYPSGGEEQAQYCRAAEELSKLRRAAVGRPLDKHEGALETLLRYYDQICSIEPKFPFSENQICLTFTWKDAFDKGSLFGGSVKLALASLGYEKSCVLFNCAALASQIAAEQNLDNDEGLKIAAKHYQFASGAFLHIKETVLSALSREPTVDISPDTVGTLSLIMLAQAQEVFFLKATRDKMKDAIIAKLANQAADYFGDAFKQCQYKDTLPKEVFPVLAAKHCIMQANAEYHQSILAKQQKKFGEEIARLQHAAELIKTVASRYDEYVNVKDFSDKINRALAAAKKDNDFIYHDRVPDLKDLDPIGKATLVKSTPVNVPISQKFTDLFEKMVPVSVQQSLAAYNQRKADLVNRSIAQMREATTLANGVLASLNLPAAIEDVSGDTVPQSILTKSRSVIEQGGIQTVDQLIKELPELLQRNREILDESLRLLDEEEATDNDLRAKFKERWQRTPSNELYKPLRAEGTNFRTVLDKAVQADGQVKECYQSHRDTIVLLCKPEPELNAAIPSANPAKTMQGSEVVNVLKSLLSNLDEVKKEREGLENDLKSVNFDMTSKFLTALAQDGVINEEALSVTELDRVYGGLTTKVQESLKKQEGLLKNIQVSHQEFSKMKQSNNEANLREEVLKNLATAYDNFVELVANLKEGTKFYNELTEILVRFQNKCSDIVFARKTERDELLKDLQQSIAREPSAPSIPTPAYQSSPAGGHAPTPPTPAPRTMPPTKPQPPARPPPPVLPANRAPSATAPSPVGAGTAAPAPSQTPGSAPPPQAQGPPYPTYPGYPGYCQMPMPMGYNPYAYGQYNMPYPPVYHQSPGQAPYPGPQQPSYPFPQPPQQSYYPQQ
# Sequence of UniProt Q99460 (Q99460 whole entry, looked up): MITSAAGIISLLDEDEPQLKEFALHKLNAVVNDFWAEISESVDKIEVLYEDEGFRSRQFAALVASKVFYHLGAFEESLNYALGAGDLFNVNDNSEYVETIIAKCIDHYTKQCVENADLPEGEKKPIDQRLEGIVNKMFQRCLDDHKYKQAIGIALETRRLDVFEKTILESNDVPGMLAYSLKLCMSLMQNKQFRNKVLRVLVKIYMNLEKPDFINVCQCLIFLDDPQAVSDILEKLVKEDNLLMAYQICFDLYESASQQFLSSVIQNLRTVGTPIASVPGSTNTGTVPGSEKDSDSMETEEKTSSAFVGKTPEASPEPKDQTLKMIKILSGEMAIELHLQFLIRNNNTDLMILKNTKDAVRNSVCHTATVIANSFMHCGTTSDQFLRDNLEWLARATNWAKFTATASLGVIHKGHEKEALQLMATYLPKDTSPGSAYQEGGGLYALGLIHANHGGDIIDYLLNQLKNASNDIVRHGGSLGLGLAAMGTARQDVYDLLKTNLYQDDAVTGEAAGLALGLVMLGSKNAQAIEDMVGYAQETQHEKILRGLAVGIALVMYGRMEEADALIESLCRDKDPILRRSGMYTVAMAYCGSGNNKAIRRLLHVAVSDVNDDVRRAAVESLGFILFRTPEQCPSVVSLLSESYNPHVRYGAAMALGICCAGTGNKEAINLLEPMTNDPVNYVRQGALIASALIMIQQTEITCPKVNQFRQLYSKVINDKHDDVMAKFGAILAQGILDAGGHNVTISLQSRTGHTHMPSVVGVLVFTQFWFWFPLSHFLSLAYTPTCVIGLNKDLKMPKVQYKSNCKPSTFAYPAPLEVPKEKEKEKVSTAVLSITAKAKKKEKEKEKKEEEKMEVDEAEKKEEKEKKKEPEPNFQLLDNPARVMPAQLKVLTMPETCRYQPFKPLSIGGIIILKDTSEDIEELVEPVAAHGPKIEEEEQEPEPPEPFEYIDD
# Sequence of UniProt Q9Y5Y5 (Q9Y5Y5 whole entry, looked up): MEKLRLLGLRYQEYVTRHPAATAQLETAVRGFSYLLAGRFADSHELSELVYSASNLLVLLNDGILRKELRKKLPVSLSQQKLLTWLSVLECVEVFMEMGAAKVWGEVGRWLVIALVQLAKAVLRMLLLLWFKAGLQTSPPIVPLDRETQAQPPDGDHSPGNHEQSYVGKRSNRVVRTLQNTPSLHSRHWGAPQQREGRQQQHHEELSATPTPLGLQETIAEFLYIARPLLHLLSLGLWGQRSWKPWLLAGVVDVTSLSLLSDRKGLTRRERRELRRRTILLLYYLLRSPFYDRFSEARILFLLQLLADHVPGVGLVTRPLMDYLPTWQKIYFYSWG
# Sequence of UniProt O75400 (O75400 whole entry, looked up): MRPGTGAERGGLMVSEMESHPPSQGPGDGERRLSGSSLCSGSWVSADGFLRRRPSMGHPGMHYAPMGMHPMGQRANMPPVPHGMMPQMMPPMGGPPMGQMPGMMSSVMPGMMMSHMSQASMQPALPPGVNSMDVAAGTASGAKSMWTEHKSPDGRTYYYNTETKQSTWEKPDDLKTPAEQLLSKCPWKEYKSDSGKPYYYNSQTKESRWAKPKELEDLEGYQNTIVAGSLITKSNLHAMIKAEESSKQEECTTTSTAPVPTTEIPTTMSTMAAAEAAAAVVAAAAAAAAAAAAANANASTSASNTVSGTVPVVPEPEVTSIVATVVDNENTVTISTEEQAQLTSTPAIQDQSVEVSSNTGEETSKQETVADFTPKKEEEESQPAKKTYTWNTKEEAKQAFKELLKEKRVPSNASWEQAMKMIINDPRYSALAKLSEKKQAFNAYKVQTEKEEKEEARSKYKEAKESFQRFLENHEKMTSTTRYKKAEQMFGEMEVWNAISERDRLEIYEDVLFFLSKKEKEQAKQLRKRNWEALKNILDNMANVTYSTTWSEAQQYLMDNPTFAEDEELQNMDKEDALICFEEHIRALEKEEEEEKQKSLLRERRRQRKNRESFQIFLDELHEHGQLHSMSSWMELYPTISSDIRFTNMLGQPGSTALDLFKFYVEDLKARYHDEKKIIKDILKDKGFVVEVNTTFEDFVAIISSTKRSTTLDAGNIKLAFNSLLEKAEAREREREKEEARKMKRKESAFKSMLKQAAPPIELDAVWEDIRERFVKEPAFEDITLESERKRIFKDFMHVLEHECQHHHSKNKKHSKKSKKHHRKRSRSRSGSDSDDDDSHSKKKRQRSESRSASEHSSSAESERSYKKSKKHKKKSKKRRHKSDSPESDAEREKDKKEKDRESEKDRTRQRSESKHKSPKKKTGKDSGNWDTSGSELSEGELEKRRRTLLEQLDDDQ
# Sequence of UniProt O00625 (O00625 whole entry, looked up): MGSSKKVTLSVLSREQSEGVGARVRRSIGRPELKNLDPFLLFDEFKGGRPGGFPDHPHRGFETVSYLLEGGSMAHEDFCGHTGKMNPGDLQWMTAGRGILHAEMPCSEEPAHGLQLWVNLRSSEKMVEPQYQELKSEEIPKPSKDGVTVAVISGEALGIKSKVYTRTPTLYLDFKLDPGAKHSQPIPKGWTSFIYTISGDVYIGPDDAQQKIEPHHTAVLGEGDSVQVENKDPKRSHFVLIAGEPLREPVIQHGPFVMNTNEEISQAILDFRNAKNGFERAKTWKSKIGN
Target,log2 fold change (IRAK-1-4 Inhibitor I),log2 fold change (ibrutinib),log2 fold change [1],log2 fold change (ralimetinib),log2 fold change [2],log2 fold change [3],log2 fold change [4],log2 fold change (pinometostat),log2 fold change [5],log2 fold change [6],log2 fold change [7],log2 fold change [8],log2 fold change [9],log2 fold change [10],log2 fold change (Nexturastat A),log2 fold change (vemurafenib),log2 fold change [11],log2 fold change [12],log2 fold change (givinostat),log2 fold change (barasertib)
PDCD6IP (UniProt Q8WUM4),-0.156,-0.11,-0.039,0.046,-0.198,-0.327,0.019,0.084,0.015,0.044,0.032,-0.079,0.077,0.058,0.066,0.106,0.153,0.119,0.183,0.135
PIP4K2B (UniProt P78356),0.254,0.01,0.856 (active),0.005,-0.149,0.033,-0.034,-0.014,-0.11,0.065,-0.055,-0.048,0.033,0.026,-0.088,0.045,0.02,0.039,-0.076,0.004
PDIK1L (UniProt Q8N165),-0.006,-0.205,-0.693 (active),-0.173,0.032,-0.139,0.091,-0.012,0.052,-0.197,-0.079,0.031,-0.265,0.068,-0.077,0.026,0,0.03,0.034,0.055
PRKAR2B (UniProt P31323),-0.038,-0.011,-0.833 (active),-0.039,-0.007,-0.068,0.044,0.108,-0.075,0.022,0.04,0.017,0.038,0.022,0.046,0.033,0.052,-0.014,0,0.047
PRMT3 (UniProt O60678),0,-0.102,-0.023,-0.028,-0.167,-0.189,0.028,0.003,0.013,0.079,0.016,-0.025,0.044,0.076,-0.026,0.056,0.055,0,-0.013,0.035
PCBP2 isoform 3 (UniProt Q15366),-0.065,-0.048,-0.056,0.017,-0.067,-0.211,-0.029,-0.049,-0.013,0.025,0.054,-0.024,0.065,0.149,-0.006,0.056,0.129,-0.004,0.031,0.013
POLR3D (UniProt P05423),-0.017,0.766,0.022,0.043,-0.1,-0.158,-0.002,0.109,0.012,0.009,-0.078,0.014,-0.01,-0.023,0.153,0.03,0.055,0.104,0.065,0.098
PRPF40A (UniProt O75400),-0.093,-0.085,-0.149,0.095,-0.022,-0.411 (active),0.043,-0.041,-0.034,0.13,0.016,0,0.022,0.018,-0.051,0.109,0.02,0.073,0.156,0
PSMD11 (UniProt O00231),-0.048,0,0.086,0.076,0,-0.001,-0.263 (active),0.029,0.011,0.037,0.048,-0.005,0.017,-0.006,0.124,-0.031,0.058,0.047,-0.027,-0.056
PC (UniProt P11498),-0.024,0.04,-0.151,-0.02,-0.038,0.183,-0.037,-0.016,-0.081,0.15,0.07,-0.103,0.038,0.012,-0.07,0,0.032,0.039,0.022,0.009
PURA (UniProt Q00577),-0.151,0.096,0.169,0.064,0.276,0.129,0.079,0.087,-0.005,-0.792 (active),0.032,0.032,-0.101,-0.121,0.112,-0.111,-0.143,0.144,-0.008,-0.091
QRSL1 (UniProt Q9H0R6),0.016,0.023,-0.025,0.001,-0.071,-0.231 (active),-0.003,-0.087,0.041,0.025,-0.001,-0.079,0.018,0.041,-0.09,0.086,0.061,0.093,0.033,0.044
POLR2M (UniProt P0CAP2),-0.022,-0.017,0.067,0.016,0.001,0.059,0.058,-0.02,0.067,0,0.007,-0.014,0.027,0,-0.019,0.021,-0.062,0,-0.031,-0.009
PSMD1 (UniProt Q99460),-0.037,-0.022,0.03,0.061,0.009,0.054,-0.254 (active),0.023,0.028,-0.004,0.06,0.021,-0.001,-0.011,0.055,-0.041,-0.049,0.05,-0.046,-0.036
PIR (UniProt O00625),-0.016,0.019,0.016,-0.056,0.073,0.011,-0.042,-0.01,0.015,0.037,-0.063,0.325 (active),0.002,-0.035,-0.053,0.03,0.122,0.085,-0.146,0.007
PEX16 isoform 2 (UniProt Q9Y5Y5),-0.068,-0.059,-0.025,-0.104,-0.067,-0.407 (active),0.033,-0.052,0.03,0.136,0.017,0.038,0.083,0.146,-0.033,0.071,0.089,-0.07,0.006,-0.007

# — the supplement of paper PMC10849652
